Measurements reported in PubChem BioAssay (NCI).
About 83,000 compounds went through this panel and 20% of them were active in at least one assay; those are over-represented in the sample as a whole.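 Treatment: one concentration, 48 hours, 96-well format. Scoring: percent growth, with anything below 10 considered active.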 Unmarked numbers belong to inactive results. Active and inactive are the calls of the source.

Legend:
Experiment in all cases: NCI-60 one-dose screen, 48 h (100 = growth as untreated, 0 = no growth, -100 = all killed)
SK-MEL-2 melanoma = settings: 10 µM unless noted
EKVX NSCLC = settings: 10 µM unless noted
SN12C renal = settings: 10 µM unless noted
UO-31 renal = settings: 10 µM unless noted
TK-10 renal = settings: 10 µM unless noted
ACHN renal = settings: 10 µM unless noted
CAKI-1 renal = settings: 10 µM
A498 renal = settings: 10 µM unless noted
CCRF-CEM leukemia = settings: 10 µM unless noted
MOLT-4 leukemia = settings: 10 µM unless noted
RPMI-8226 leukemia = settings: 10 µM unless noted
OVCAR-8 ovarian = settings: 10 µM unless noted
OVCAR-5 ovarian = settings: 10 µM unless noted
OVCAR-4 ovarian = settings: 10 µM unless noted
SK-OV-3 ovarian = settings: 10 µM unless noted
IGROV1 ovarian = settings: 10 µM unless noted
HS 578T breast = settings: 10 µM unless noted
NCI/ADR-RES ovarian = settings: 10 µM unless noted
SR leukemia = settings: 10 µM unless noted
OVCAR-3 ovarian = settings: 10 µM unless noted

Compound | growth (SK-MEL-2 melanoma) | growth (EKVX NSCLC) | growth (SN12C renal) | growth (UO-31 renal) | growth (TK-10 renal) | growth (ACHN renal) | growth (CAKI-1 renal) | growth (A498 renal) | growth (CCRF-CEM leukemia) | growth (MOLT-4 leukemia) | growth (RPMI-8226 leukemia) | growth (OVCAR-8 ovarian) | growth (OVCAR-5 ovarian) | growth (OVCAR-4 ovarian) | growth (SK-OV-3 ovarian) | growth (IGROV1 ovarian) | growth (HS 578T breast) | growth (NCI/ADR-RES ovarian) | growth (SR leukemia) | growth (OVCAR-3 ovarian)
Cc1ccc(-c2nnc3sc(C4=Cc5ccccc5OC=C4)nn23)cc1 | 104% | 99.4% | 97.3% | 87.3% | 89.1% | 105% | 79.6% | 61.6% | 105% | 82.8% | 101% | 89.8% | 98% | 99.2% | 118% | 109% | 112% | 98.2% | – | –
COc1ccc(-c2cc(-c3cccc4ccccc34)n3c(n2)nc2ccccc23)cc1 | 79.1% | 74.9% | 36.9% | 29% | 43% | 19.7% | 21% | 41.5% | 9.05% (active) | 2.23% (active) | 32.7% | 42.1% | 81.1% | 64.8% | 58.4% | 48.7% | 55% | 54.2% | – | –
O=C1c2c(c3c4cc(O)ccc4oc3c3[nH]c4ccccc4c23)C(=O)N1O | -71.6% (active) | 66.6% | 17.1% | -40.1% (active) | 31.1% | -5.43% (active) | -16.5% (active) | -9.95% (active) | 1.62% (active) | 4.76% (active) | 4.71% (active) | 12.1% | 72.5% | 22% | -17% (active) | 0.286% (active) | -8.67% (active) | 40.7% | – | –
O=C(Nc1ccc(-c2nc(-c3cccc(O)c3)c(-c3ccnc(Br)c3)[nH]2)cc1)c1ccccc1 | 10.3% | 26.7% | 35% | 1.13% (active) | 49% | 16.5% | 11.3% | -11.4% (active) | 3.66% (active) | -15.8% (active) | – | 24.3% | 57.7% | 35% | -5.97% (active) | 25.6% | -24.1% (active) | 57.6% | -15.2% (active) | 31.6%
COc1ccc(NS(=O)(=O)c2ccc(-c3cnc(C4CC4)o3)cc2)cc1Cl | 49.9% | 38.2% | 50.4% | 51.8% | 69% | 46.1% | -22.9% (active) | 13.1% | 17.2% | 32.4% | – | 40.4% | 48.8% | 52.5% | 60% | 41.4% | 28.1% | 18.6% | 23.2% | 15.5%
CC1(C)CC[C@]2(C(=O)N3CCCNCC3)CC[C@]3(C)C(=CC[C@@H]4[C@@]5(C)CCC(=O)C(C)(C)[C@@H]5CC[C@]43C)[C@H]2C1 | 108% | 103% | 98.7% | 95.3% | 97.1% | 105% | 89% | 109% | 90.6% | 106% | 98.7% | 103% | 104% | 116% | 115% | 117% | 106% | 100% | – | –
CC(=O)Nc1ccc(NC(=O)Nc2cccc(-c3nc(-c4ccc(NC(=O)c5cccnc5)cc4Cl)no3)c2)cc1C(F)(F)F | -68.5% (active) | -39% (active) | -65% (active) | 52.9% | -31.7% (active) | 34.2% | -68.9% (active) | -64.8% (active) | -14.5% (active) | -30.8% (active) | – | -9.07% (active) | -49.4% (active) | -53.7% (active) | -57.9% (active) | -54% (active) | -22.9% (active) | 69.2% | -25.1% (active) | -63.7% (active)
COc1ccc(Oc2ccc(C3CC(c4cc(OC)c(OC)c(OC)c4)=NN3C(C)=O)cc2)cc1 (configuration not stated) | 49% | 25.4% | 22.3% | 10.1% | 20% | 20.8% | 36.1% | 29.5% | 37.7% | 14.2% | – | 30.3% | 50.2% | 18% | 50.9% | 19.7% | 51.3% | 19.8% | 35.7% | 25.1%
O=C(C[n+]1ccnc2ccccc21)c1ccc(O)c(O)c1 | 77.7% | 94.2% | 59.5% | 40.3% | 43.1% | 17.8% | 69.8% | 87.7% | 4.57% (active) | 11.6% | – | 48.4% | 70.5% | – | 112% | 51.4% | 94.4% | 57.2% | 7.3% (active) | 21.7%
O=S(=O)(Nc1ccc(I)c(Cl)c1)c1ccc(-c2cnc(C3CC3)o2)cc1 | 43.7% | 42.5% | 42.9% | 51.7% | 53.3% | 41.5% | 6.99% (active) | 2.08% (active) | 14.1% | 29.2% | – | 38.9% | 45.2% | 56.8% | 50.2% | 36.3% | 17.9% | 14.6% | 27.9% | -9.98% (active)
CCNCc1c(-c2cccc(OC(F)(F)F)c2)[nH]c2ccc(N3CCCC3)cc2c1=O | 42.3% | 88.1% | 28.2% | 31.9% | 90.5% | 34.4% | -9.12% (active) | -13.6% (active) | 7.62% (active) | 18.4% | – | 22.5% | 24.5% | 49.8% | 34.2% | 22.6% | 8.12% (active) | 9.42% (active) | 9.06% (active) | -6.81% (active)
C#C[C@]1(O)CC[C@H]2[C@@H]3CC=C4c5sc(C6CCOCC6)nc5CC[C@]4(C)[C@H]3CC[C@@]21C | 94.6% | 84.2% | 82.9% | 83.9% | 113% | 88.2% | 84.5% | 96.9% | 52.3% | 38.3% | – | 83.8% | 88.6% | 89.7% | 104% | 90.8% | 66.9% | 80.6% | 58.6% | 94.2%
Cc1ccc(-c2cc(-c3ccc(N(C)C)cc3)n3c(n2)nc2ccccc23)cc1 | 16% | 57.9% | 62.8% | 41.8% | 61.1% | 49.3% | 59.3% | 15.6% | 54.8% | 38.9% | 36.2% | 54.2% | 109% | 60.9% | – | 86.2% | 83% | 56.7% | – | –
O=S(=O)(Nc1ccc(-n2cnc3cc(-c4ccc(O)cc4)ccc32)cc1)C1CC1 | 95% | 101% | 88.3% | 55.6% | 111% | 78.1% | 66.3% | 66% | 79.4% | 72% | 79.8% | 88.7% | 107% | 78.2% | 117% | 86% | 95% | 94.2% | – | –
COc1ccc(Cn2cc3c(c2-c2cc(OC)c(OC)c(OC)c2)CCCc2cnoc2-3)cc1 | 54.9% | 40.2% | 36.3% | 30.7% | 67.5% | 36.3% | 19.6% | – | 15.8% | 8.85% (active) | 23.4% | 43% | 34.9% | 62.3% | 58% | 22.1% | 22.1% | 15.5% | 13.4% | 4.45% (active)
CCOc1c(C#N)c(Nc2ccc(S(N)(=O)=O)cc2)c(C#N)c2nnc(C)n12 | 101% | 90.5% | 98.1% | 78.4% | 125% | 90.2% | 88.7% | – | 104% | 104% | 107% | 99.4% | 107% | 117% | 102% | 101% | 102% | 105% | 100% | 114%
COc1ccccc1/C=C/C=N/NC1=NC2C(S1)N(C)C(=O)N2c1ccccc1 (configuration not stated) | 67.6% | 39.4% | 20.6% | 35.9% | 68.6% | 24.7% | 46.4% | – | 14.3% | 4.1% (active) | 18.9% | 24.4% | 33.3% | 56.8% | 62.4% | 19.4% | 25.5% | 10.4% | 16.7% | -27.2% (active)
COC[C@]12CC[C@@H](C)[C@H](C)[C@H]1C1=CC[C@@H]3[C@@]4(C)CCCNC(C)(C)[C@@H]4CC[C@@]3(C)[C@]1(C)CC2 | 58.5% | 57.8% | 23.2% | 60.2% | 61.9% | 30.7% | 35% | – | 17% | 5.72% (active) | 2.86% (active) | 62.4% | 61.6% | 38% | 85.4% | 30.2% | 74.3% | 44.3% | -3.33% (active) | 41.4%
CCOP(=O)(OCC)OC[C@]12CCC(C)(C)C[C@H]1C1=CC[C@@H]3[C@@]4(C)C/C(=C\c5cccnc5)[C@H](OP(=O)(OCC)OCC)C(C)(C)[C@@H]4CC[C@@]3(C)[C@]1(C)CC2 | 45.1% | 29.9% | 29.3% | 29.9% | 37.3% | 27.8% | 31% | – | 25.3% | 9.52% (active) | -10.3% (active) | 28.9% | 50.1% | 27.6% | 34.8% | 42.6% | 61.1% | 52.3% | 3.36% (active) | 28.5%
O=C1c2c(c3c4cccnc4[nH]c3c3ccc4ccccc4c23)C(=O)N1CCN1CCNCC1 | 113% | 92.4% | 76.7% | 58% | 136% | 37% | 52.2% | 70.2% | – | 8.49% (active) | 74.3% | 50.8% | 113% | 105% | 101% | 51.7% | 107% | 81.4% | -6.6% (active) | –
COc1ccc(Cn2cc3c(c2-c2ccccc2)CCCc2cnoc2-3)cc1 | 80.2% | 69.2% | 79.8% | 57.1% | 91.8% | 58.9% | 46.1% | – | 61.3% | 61.7% | 59.8% | 78.8% | 80.7% | 90.2% | 83.7% | 51.5% | 64.9% | 29.8% | 21.1% | 22%
Oc1ccc(CSc2nnc(-c3ccncc3)o2)c2cccnc12 | 8.88% (active) | 47.6% | 7.4% (active) | 12.4% | 34.6% | 40.5% | 7.09% (active) | 9.33% (active) | – | 25.7% | 5.35% (active) | 15.8% | 35.7% | 19.7% | 4.05% (active) | 22.4% | 5.36% (active) | 58.4% | 50.4% | 19.8%
CN(C)C(=O)C1=NC(CO)C(=O)N(c2ccc(Cl)cc2)N1 (configuration not stated) | 99% | 99.5% | 105% | 82.5% | 91.1% | 101% | 92% | – | 104% | 103% | 101% | 104% | 96.5% | 114% | 114% | 101% | 104% | 104% | 107% | 110%
COc1cc(CNC(=O)/C=C/c2ccccc2)ccc1OCC(=O)NO | 99.6% | 95.2% | 95.8% | 81.8% | 102% | 93.3% | 91.4% | – | 105% | 95.7% | 102% | 98.2% | 102% | 108% | 98.9% | 98.1% | 109% | 96.1% | 97% | 104%
